Laboratory results: PubChem BioAssay (EPA / NIEHS)
Results filed as inconclusive are left out. Some compounds were tested as several samples or in several runs, with calls that do not always agree. Activity calls are given as the source filed them. How the source made its calls, unless noted: active means hit-call score of the fitted dose curve at least 0.9, where 1 is the maximum; inactive means score below 0.9.

Key:
[1] = TOX21_p53_BLA_p2_viability: Viability Assessment in the Tox21 HCT-116 p53 Agonism Beta-lactamase Assay, Phase 2 (AID 2283591; active means hit-call score of the fitted dose curve at least 0.9, where 1 is the maximum;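 further: compound exposure lasted 16 h at 37 °C; actives lower the ATP signal meaning cytotoxicity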)
Method in brief: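 HCT116 p53-bla cells, 4000/well, dosed after 5 h plating (217-fold dilution of DMSO stocks) and incubated 16 h at 37C. Viability taken as cellular ATP by CellTiter-Glo luminescence after 30 min RT; signal loss marks cytotoxicity.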

[2] = biological target: Cellular tumor antigen p53 (Homo sapiens) (UniProt P04637); assay: TOX21_p53_BLA_p2_ratio: Tox21 HCT-116 p53 Agonism Beta-lactamase Assay, Ratio, Phase 2 (AID 2283592; active means hit-call score of the fitted dose curve at least 0.9, where 1 is the maximum)
Method in brief: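 DMSO-normalized, positive-direction endpoint derived from the 460 nm/530 nm FRET ratio in HCT116 p53 beta-lactamase reporter cells exposed 16 h at 37C and loaded with CCF4-AM for 2 h.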

[3] = TOX21_p53_BLA_p3_viability: Viability Assessment in the Tox21 HCT-116 p53 Agonism Beta-lactamase Assay, Phase 3 (AID 2283593; active means hit-call score of the fitted dose curve at least 0.9, where 1 is the maximum;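 further: cells exposed to compound for 16 h before reading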)
Method in brief: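 HCT116 cells, 4000/well, dosed 5 h after plating by pin transfer (217-fold dilution from DMSO stock) and incubated 16 h at 37C, 5% CO2. Viability read as ATP luminescence with CellTiter-Glo after 30 min at room temperature.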

[4] = TOX21_p53_BLA_p4_viability: Viability Assessment in the Tox21 HCT-116 p53 Agonism Beta-lactamase Assay, Phase 4 (AID 2283597; active means hit-call score of the fitted dose curve at least 0.9, where 1 is the maximum;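 further: hits lower the luminescence signal meaning cytotoxicity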)
Method in brief: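 In this multiplexed secondary endpoint, HCT116 cells (4000 per well, compound at 5 h, 16 h treatment) received CellTiter-Glo after the beta-lactamase read. Luminescence after 30 min RT reflects ATP, and falling signal marks cytotoxicity.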

[5] = biological target: Cellular tumor antigen p53 (Homo sapiens) (UniProt P04637); assay: TOX21_p53_BLA_p5_ratio: Tox21 HCT-116 p53 Agonism Beta-lactamase Assay, Ratio, Phase 5 (AID 2283599; active means hit-call score of the fitted dose curve at least 0.9, where 1 is the maximum)
Method in brief: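 HCT-116 p53-bla cells (4000/well) plated 5 h, dosed with compound (217-fold DMSO dilution) for 16 h at 37 C; CCF4-AM substrate 2 h at room temperature. Activity is the 460/530 nm emission ratio (405 nm excitation), fitted in gain-of-signal direction versus DMSO.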

[6] = TOX21_p53_BLA_p5_viability: Viability Assessment in the Tox21 HCT-116 p53 Agonism Beta-lactamase Assay, Phase 5 (AID 2283600; active means hit-call score of the fitted dose curve at least 0.9, where 1 is the maximum)
Method in brief: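 Here cell health was gauged by ATP levels in wells holding 4000 cells, each treated 16 h with DMSO-delivered compounds at 217-fold dilution; reduced luminescence marked toxicity.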

[7] = biological target: Cellular tumor antigen p53 (Homo sapiens) (UniProt P04637); assay: TOX21_p53_BLA_p4_ratio: Tox21 HCT-116 p53 Agonism Beta-lactamase Assay, Ratio, Phase 4 (AID 2283601; active means hit-call score of the fitted dose curve at least 0.9, where 1 is the maximum)
Method in brief: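 HCT-116 p53 beta-lactamase reporter cells (4000/well) preincubated 5 h, then compound (217-fold dilution of DMSO stock) for 16 h at 37C. CCF4-AM substrate added 2 h at room temperature; 460/530 nm emission ratio fitted upward versus DMSO.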

[8] = ATG_CMV_CIS: Attagene CIS-FACTORIAL HepG2 Assay for human CMV (Internal Marker) (AID 2282928); settings: HepG2 CMV promoter reporter, transcription factor profiling; actives raise or lower the signal;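 further: endpoint acts as a background internal control marker rather than a target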
Method in brief: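 Reporter transcripts from transfected HepG2 cells are isolated after 24 h of chemical dosing, reverse-transcribed and amplified. Fragments labeled with 6-FAM are cut with HpaI and quantified by capillary electrophoresis; DMSO defines baseline.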

[9] = ATG_AP_2_CIS: Attagene CIS-FACTORIAL HepG2 Assay for human Activator Protein 2 (AP-2) (AID 2282932); settings: HepG2 AP-2 cis-reporter, Attagene transcription factor profiling; actives raise or lower the signal
Method in brief: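 Read-out: fluorescent reporter mRNA via RT-PCR and capillary electrophoresis, 24 h post-dose in transiently transfected HepG2. Endogenous factors drive cis-promoter reporters; gain or loss of signal fitted bidirectionally against DMSO.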

[10] = ATG_BRE_CIS: Attagene CIS-FACTORIAL HepG2 Assay for human Bone Morphogenetic Protein (BMP) Response Element (BRE) (AID 2282933); settings: HepG2 BMP response element reporter, Attagene transcription factor profiling; actives raise or lower the signal
Method in brief: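 Read-out: reporter mRNA induction quantified by RT-PCR and capillary electrophoresis after 24 h chemical exposure of transfected HepG2 cells. Endogenous factor activity on the BMP response element; gain or loss fitted against DMSO baseline.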

[11] = ATG_E_Box_CIS: Attagene CIS-FACTORIAL HepG2 Assay for human Enhancer Box (E-box) (AID 2282936); settings: HepG2 E-box cis-reporter transcription, actives raise or lower the signal
Method in brief: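 Transiently transfected HepG2, endogenous TF-driven reporters, 24 h dosing. Readout: RT-PCR plus capillary electrophoresis of fluorescent reporter fragments. Gain or loss of signal fitted bidirectionally against DMSO baseline.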

[12] = ATG_M_61_CIS: Attagene CIS-FACTORIAL HepG2 Assay for M61 Transcription Factor (Internal Marker) (AID 2282937); settings: HepG2 Attagene CIS-FACTORIAL M61 internal marker reporter; actives raise or lower the signal
Method in brief: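 Cells were transfected with reporter units under cis-regulatory promoters, treated with chemicals for 24 h, then lysed for RNA. Reporter transcripts were quantified by RT-PCR and capillary electrophoresis, and activity was fitted bidirectionally against DMSO.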

[13] = ATG_EGR_CIS: Attagene CIS-FACTORIAL HepG2 Assay for human Early Growth Response 1 (EGR1) (AID 2282938); settings: HepG2 Attagene CIS-FACTORIAL EGR reporter mRNA; actives raise or lower the signal
Method in brief: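 Endogenous TF activity in HepG2 liver cells was gauged through cis-promoter reporter constructs transiently transfected. After 24 h dosing, reporter mRNA was quantified by RT-PCR and capillary electrophoresis, and curves fitted in both directions versus DMSO.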

[14] = ATG_M_19_CIS: Attagene CIS-FACTORIAL HepG2 Assay for M19 Transcription Factor (Internal Marker) (AID 2282939); settings: HepG2 Attagene CIS-FACTORIAL M19 internal marker reporter; actives raise or lower the signal
Method in brief: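 Readout: fluorescent reporter-transcript fragments by capillary electrophoresis after RT-PCR. Human HepG2 liver cells carried transfected MRTU constructs reporting endogenous transcription-factor activity; exposure 24 h. Gain or loss of signal fitted relative to DMSO.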

[15] = ATG_Ets_CIS: Attagene CIS-FACTORIAL HepG2 Assay for human Erythroblast Transformation Specific (ETS) (AID 2282941); settings: HepG2 ETS cis-reporter transcription, actives raise or lower the signal
Method in brief: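 Bidirectional fit versus DMSO of reporter mRNA signal, detected by RT-PCR and capillary electrophoresis in HepG2 cells transiently transfected with cis-element reporters and dosed 24 h.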

[16] = ATG_FoxO_CIS: Attagene CIS-FACTORIAL HepG2 Assay for human Forkhead box O (FoxO) (AID 2282943); settings: HepG2 Attagene cis-reporter, FoxO element, mRNA; actives raise or lower the signal
Method in brief: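 Transfected HepG2 reporter cells exposed to test chemical for 24 h; reporter RNA measured by reverse transcription, PCR and fluorescent capillary electrophoresis; curves fitted for increases and decreases against DMSO.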

[17] = biological target: Cellular tumor antigen p53 (Homo sapiens) (UniProt P04637); assay: TOX21_p53_BLA_p3_ratio: Tox21 HCT-116 p53 Agonism Beta-lactamase Assay, Ratio, Phase 3 (AID 2283596; active means hit-call score of the fitted dose curve at least 0.9, where 1 is the maximum)
Method in brief: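 Cells were seeded at 4000/well, rested 5 h at 37C, then dosed with DMSO compound solutions (217-fold dilution) for 16 h. CCF4-AM substrate was loaded for 2 h at room temperature, and the 460/530 nm emission ratio was fitted for gain of signal versus DMSO.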

[18] = CCTE_Harrill_HTTr_Viability_MCF7: CCTE's 6-hour Cell Viability Assessment for the High-Throughput Transcriptomics (HTTr) Platform, in MCF-7 cells cultured in DMEM + 10% fetal bovine serum, Harrill Lab (AID 2284010)
Method in brief: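 PI exclusion, high-content imaging; 8-pt dilution series, 6 h exposure; bidirectional fit vs DMSO (neg. ctrl/baseline); gain of signal = loss of membrane integrity.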

[19] = CCTE_Harrill_HTTr_Apoptosis_MCF7: CCTE's 6-hour Apoptosis Assessment for the High-Throughput Transcriptomics (HTTr) Platform, in MCF-7 cells cultured in DMEM + 10% fetal bovine serum, Harrill Lab (AID 2284011)
Method in brief: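 Apoptosis in MCF-7 cells grown in DMEM with 10% fetal bovine serum was scored after a six hour exposure by high content imaging of caspase-3/7 activation (CellEvent Caspase 3/7 Green), with DMSO serving as negative control and baseline.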

[20] = biological target: Estrogen receptor (Homo sapiens) (UniProt P03372); assay: NVS_NR_hER: NovaScreen (NVS) Nuclear Receptor Binding Assay for human Estrogen Receptor (ER) (AID 2283348; active means hit-call score of the fitted dose curve at least 0.9, where 1 is the maximum)
Method in brief: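 MCF7-derived receptor extract, radiolabelled ligand, competitive displacement. Read: scintillation counts at 18 h. DMSO = negative control/baseline. Primary 25 uM duplicate; follow-up concentration–response.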

Measured: AC50

Cellular tumor antigen p53 (Homo sapiens), sequence (P04637 whole entry, looked up): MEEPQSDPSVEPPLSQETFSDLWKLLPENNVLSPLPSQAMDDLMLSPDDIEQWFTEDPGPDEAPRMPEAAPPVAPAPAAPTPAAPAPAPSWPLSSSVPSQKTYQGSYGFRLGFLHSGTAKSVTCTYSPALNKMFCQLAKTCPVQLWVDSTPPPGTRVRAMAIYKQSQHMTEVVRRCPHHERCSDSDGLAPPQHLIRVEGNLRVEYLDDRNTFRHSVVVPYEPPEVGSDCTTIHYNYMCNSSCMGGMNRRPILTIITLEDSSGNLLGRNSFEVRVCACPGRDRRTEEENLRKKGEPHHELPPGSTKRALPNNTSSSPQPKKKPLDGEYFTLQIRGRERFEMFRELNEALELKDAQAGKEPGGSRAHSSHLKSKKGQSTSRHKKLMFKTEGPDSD
Estrogen receptor (Homo sapiens), sequence (P03372 whole entry, looked up): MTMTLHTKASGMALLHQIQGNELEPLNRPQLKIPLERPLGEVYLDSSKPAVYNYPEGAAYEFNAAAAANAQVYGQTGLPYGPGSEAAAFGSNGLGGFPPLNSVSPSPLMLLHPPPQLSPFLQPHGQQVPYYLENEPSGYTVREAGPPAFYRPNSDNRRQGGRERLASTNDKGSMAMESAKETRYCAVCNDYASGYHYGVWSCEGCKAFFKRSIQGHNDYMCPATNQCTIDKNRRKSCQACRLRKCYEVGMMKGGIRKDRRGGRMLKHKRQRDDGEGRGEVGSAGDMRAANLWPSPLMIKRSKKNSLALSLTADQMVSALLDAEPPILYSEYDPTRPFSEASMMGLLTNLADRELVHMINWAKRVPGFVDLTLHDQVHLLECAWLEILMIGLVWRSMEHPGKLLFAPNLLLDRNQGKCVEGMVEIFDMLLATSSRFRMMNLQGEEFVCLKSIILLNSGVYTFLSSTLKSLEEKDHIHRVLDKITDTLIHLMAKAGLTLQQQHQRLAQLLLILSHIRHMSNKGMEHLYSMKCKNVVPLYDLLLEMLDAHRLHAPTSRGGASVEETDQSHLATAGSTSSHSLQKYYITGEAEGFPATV

CC(C)C1OCCN1CCOC(=O)NCCCCCCNC(=O)OCCN1CCOC1C(C)C (stereo not drawn)
inactive: [1] | [2] | [3] | [4] | [5] | [6] | [7]

Nc1ccc(S(=O)(=O)Nc2cnc3ccccc3n2)cc1
inactive: [8] | [9] | [10] | [11] | [12] | [13] | [14] | [15] | [16] | [1] | [2] | [3] | [17] | [5] | [6] | [7] | [18] | [19]

O=C(C1CCCCC1)N1CC(=O)N2CCc3ccccc3C2C1 (stereo not drawn)
inactive: [8] | [9] | [10] | [11] | [12] | [13] | [14] | [15] | [16] | [18] | [19]

CNC(=C[N+](=O)[O-])NCCSCc1csc(CN(C)C)n1
inactive: [8] | [9] | [10] | [11] | [12] | [13] | [14] | [15] | [16] | [2] | [3] | [17] | [4] | [5] | [6] | [18] | [19]

COc1ccc(C(=O)c2ccccc2O)c(O)c1
inactive: [2] | [17] | [4] | [5] | [6] | [7] | [18] | [19]

Oc1cccc2ccccc12
inactive: [9] | [10] | [11] | [12] | [13] | [14] | [15] | [16] | [1] | [2] | [3] | [4] | [5] | [6] | [7] | [18] | [19]
active: [8] 100 µM

CO[Si](CCCNCCN)(OC)OC
inactive: [8] | [9] | [10] | [11] | [12] | [13] | [14] | [15] | [16]

O=C(O)c1cc(Cl)cc(Cl)c1O
inactive: [8] | [9] | [10] | [11] | [12] | [13] | [14] | [15] | [16] | [1] | [2] | [3] | [17] | [4] | [5] | [6] | [7] | [18] | [19]

CC(=O)OC(C)(C)Cc1ccccc1
inactive: [8] | [9] | [10] | [11] | [12] | [13] | [14] | [15] | [16] | [1] | [2] | [3] | [17] | [6] | [7]

COc1ccccc1Oc1c(NS(=O)(=O)c2ccc(C(C)(C)C)cc2)nc(-c2ncccn2)nc1OCCO
inactive: [1] | [2] | [3] | [5] | [18] | [19]

CCCCCCCCCCCCSC#N
inactive: [20] | [2] | [3] | [17] | [4]

CC(C)(C)NC(=O)[C@@H]1CN(Cc2cccnc2)CCN1C[C@@H](O)C[C@@H](Cc1ccccc1)C(=O)N[C@H]1c2ccccc2C[C@H]1O
active: [1] 36.3 µM | [2] 40.8 µM | [3] 43 µM | [4] 33.2 µM | [5] 43.8 µM | [6] 37.5 µM | [7] 39.8 µM
inactive: [8] | [9] | [10] | [11] | [12] | [13] | [14] | [15] | [16] | [2] | [3] | [17] | [4] | [5]

COc1cccc(OC)c1C(=O)O
inactive: [8] | [9] | [10] | [11] | [12] | [13] | [14] | [15] | [16] | [2] | [17] | [4] | [5] | [6] | [7]

COc1ccc2ccccc2c1
inactive: [8] | [9] | [10] | [11] | [12] | [13] | [14] | [15] | [16] | [18] | [19]

O=[N+]([O-])c1cc[n+]([O-])cc1
inactive: [20] | [1] | [2] | [3] | [4] | [5] | [6] | [7]
